# Shown are actives, neighbours in structure and some others; about 2.6% of the full set was active somewhere.
# KKLEB tox: CF airway cell cytotoxicity counter-screen; activity change (cytotoxicity), % at 5 µM; AID 602141; 0.36% of 360,000 active; KKLEB CF airway cells viability, ATPlite luminescence, overnight; active compounds read low; cells stimulated with P. aeruginosa culture filtrate;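 active = corrected activity change at or below -50% at 5 µM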
# LGR2 antag: Drosophila LGR2 receptor signaling inhibition; 0.35% of 380,000 active; AID 720647; HEK293 LGR2, CRE-luciferase, bursicon-stimulated, 4 h; inhibition, % at 9.99 µM;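 active = drop in luminescence signal, shown as inhibition above about 50% in the replicate tests, limit read from the data, passing the limit was not always enough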;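 also: agonist challenge used bursicon conditioned medium at about half maximal strength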
# TWEAK-Fn14 inh: blocks TWEAK-Fn14 interaction in a reporter cell assay; TWEAK-stimulated Fn14 reporter cells, luciferase luminescence, 8 h; inhibition, % at 10 µM; 2% of 360,000 active; AID 1159606; in the data active = inhibition above about 50%
# TROY signal inh: inhibitors of TROY-dependent NF-kB signaling; Q293 LMP1-TROYcd NF-kB luciferase reporter, 4 h; inhibition, % at 10 µM; 0.98% of 360,000 active; AID 1347056;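 active = compounds whose plate-normalised and pattern-corrected inhibition of the luciferase reporter signal at the single screening dose is 50% or more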
# CF NFkB block: inhibitors of cystic fibrosis induced NF-kB. KKLEB NF-kB-GFP reporter, PAF-induced, GFP fluorescence overnight. inhibition, % at 5 µM. 0.86% of 360,000 active. AID 588850;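 active = at least 50% inhibition at 5 µM, scaled per plate between neutral and stimulator controls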;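 also: PAF is a Pseudomonas aeruginosa culture filtrate used as stimulus; plate controls were PAF-stimulated DMSO wells for no effect and unstimulated DMSO wells for full effect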
# EWS-Fli inh: blocks EWS/Fli oncoprotein-driven transcription | A673 NR0B1-luciferase reporter, viability-normalised | inhibition, % at 12.6 µM | 0.67% of 350,000 active | AID 651661;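 active = mean inhibition of at least 50% after viability correction, with every replicate also passing that limit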;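 also: firefly luciferase signal divided by Alamar Blue viability fluorescence both relative to DMSO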
# * marks the source's active call; other numbers are inactive results; ? = inconclusive; . = not tested or not shown; ! = not confirmed by another sample.
SMILES,KKLEB tox,LGR2 antag,TWEAK-Fn14 inh,TROY signal inh,CF NFkB block,EWS-Fli inh
O=C(CSc1cccc2cccnc12)N/N=C/c1ccc(O)cc1,-0.4,-14.2,-2.4,-11.2,-6.2,-113.7
Cc1ccc(C(=O)n2nc(-c3cccnc3)nc2N)cc1,9.9,-14.6,22.4,64.3*,-0.2,.
CCn1c(=O)c([N+](=O)[O-])c(Cl)c2ccccc21,-2.3,.,21.0,13.8,67.2*,.
Cc1nc(Nc2nc3ccccc3o2)nc(C)c1C,20.6,.,57.1*,17.2,6.4,0.1
COc1ccccc1C(=O)Nc1nc(-c2ccc3c(c2)OCCO3)cs1,13.2,1.4,4.8,50.6*,-27.5,2.2
CCCC(=O)Nc1ccc2c(c1)C(=O)N(C)C[C@H](OC)[C@@H](C)CN(S(=O)(=O)c1cn(C)cn1)[C@@H](C)CO2,.,9.2,.,.,.,-5.7
NS(=O)(=O)c1ccc(CCNC(=O)CSc2ccc(Cl)cc2Cl)cc1,0.0,-2.3,5.7,21.8,-7.6,2.1
c1ccc2nc(-c3ccncc3)ccc2c1,-6.7,.,-16.9,-21.2,6.9,.
CSC(=S)NN=C(C)c1cccc(C)n1,-9.6,?,91.0*,16.4,76.0*,13.2
CN(C)c1ccc(C=C2C=CC=C2)cc1,10.4,.,61.6*,9.1,-3.8,-94.7
COc1ccc(S(=O)(=O)N2CC[C@H]3[C@H](CO)Nc4ccc(-c5cccc(C#N)c5)cc4[C@H]32)cc1,.,-20.7,.,.,.,-3.3
COc1ccc(NS(=O)(=O)c2ccc3oc(SCc4ccc(F)cc4)nc3c2)cc1,-18.9,15.8,48.3,50.6*,1.5,11.7
Nc1cccnc1S(=O)(=O)c1ccccc1,4.5,-1.7,-5.1,0.2,0.0,-8.1
COc1ccc(C(=O)/C=C/C(=O)N(CC(=O)NC2CCCCC2)CC2CCCO2)c(O)c1 (stereo not given),-17.1,104.1*,83.6*,50.2*,48.0,56.2*
COc1ccc(/C=N/NC(=O)c2cc3cc(OC)c(OC)cc3[nH]2)cc1,-4.8,-13.4,8.2,-1.8,27.6,12.3
CCOC(=O)Cc1csc(N/N=C/c2ccccc2)n1,6.6,-30.1,-3.4,-31.8,-17.5,18.7
CCCCNc1c(-c2cccc(-c3cc(C(C)=O)cs3)c2)nc2ccc(C)cn12,-93.2*,?,40.2,25.2,83.3*,9.0
Cc1c(-c2ccccc2)n(O)c(-c2ccc(N(C)C)cc2)[n+]1[O-],5.5,-18.4,4.5,-9.5,-10.5,-43.5
Cc1noc(C)c1S(=O)(=O)Nc1ccc2c(c1)C(=O)N([C@@H](C)CO)C[C@H](C)[C@@H](CN(C)S(=O)(=O)c1cn(C)cn1)OCCCC[C@@H](C)O2,.,24.9,.,.,.,-16.7
O=[N+]([O-])c1cccnc1S(=O)(=O)c1ccccc1,-68.1*,11.5,95.1*,45.8,82.2*,43.7
C[C@@H]1CN([C@@H](C)CO)S(=O)(=O)c2ccc(C#Cc3ccc(F)cc3)cc2O[C@H]1CN(C)C(=O)CN(C)C,.,12.5,.,.,.,58.7*
Cc1[nH]c2ccc(C(=O)N3CCN(c4ccccc4Cl)CC3)cc2c1C,-24.7,0.0,-12.4,4.5,19.0,.
Cc1noc(C)c1NC(=O)Nc1ccc2c(c1)C(=O)N([C@H](C)CO)C[C@@H](C)[C@H](CN(C)Cc1ccc3c(c1)OCO3)OCCCC[C@@H](C)O2,.,-8.2,.,.,.,1.5
COc1ccc(NC(=O)N[C@H]2CC[C@H](CCNC(=O)Nc3cc(F)ccc3F)O[C@@H]2CO)cc1,.,-4.5,.,.,.,.
CC(C)CC#Cc1cnc2c(c1)C(=O)N([C@H](C)CO)C[C@H](C)[C@@H](CN(C)C(=O)c1cccc(F)c1)O2,.,-10.1,.,.,.,-10.3
O=C(C[C@H]1C[C@H]2c3cc(NC(=O)C4CCOCC4)ccc3O[C@H]2[C@@H](CO)O1)NC1CCCCC1,.,-4.5,.,.,.,3.2
CCC(=O)N[C@@H]1CC[C@H](CCn2cc(-c3cccc(OC)c3)nn2)O[C@H]1CO,.,17.4,.,.,.,-2.4

# Bioassay records as filed in PubChem.
